Source: PubChem
A selection: hits, their analogues and other compounds. The true share with any hit is near 2.6%.
eIF4H FP inh: human eIF4H binding inhibitors, primary screen, translation initiation inhibitor project, biochemical, uHTS, fluorescence polarization; Eukaryotic translation initiation factor 4H (Homo sapiens), Q15056; eIF4H fluorescence polarization binding assay; inhibition, % at 35 µM; 0.94% of 290,000 active; AID 2012, 2009;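 also: calls also rest on retests at 20 µM and on dose response follow-up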
ABCB6 inh MLPCN: ABCB6 transporter inhibitors, primary screen, K562-ABCB6 cells, flow cytometry, MLPCN library. AID 602162, 2011. 0.19% of 360,000 active. ATP-binding cassette sub-family B member 6 (Homo sapiens), Q9NP58. fluorescence ratio to DMSO, % at 10 µM. K562-ABCB6 porphyrin accumulation, 1 h; active compounds read low;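 active = fluorescence ratio to DMSO below 75%, the collection mean minus 3 SD; inconclusive = too few cells collected in the well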;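 also: signal is porphyrin accumulated inside mitochondria; 100% equals median channel fluorescence of DMSO control wells; lower ratio means ABCB6 inhibition with less porphyrin fluorescence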
Target sequence (Q9NP58 whole entry, looked up): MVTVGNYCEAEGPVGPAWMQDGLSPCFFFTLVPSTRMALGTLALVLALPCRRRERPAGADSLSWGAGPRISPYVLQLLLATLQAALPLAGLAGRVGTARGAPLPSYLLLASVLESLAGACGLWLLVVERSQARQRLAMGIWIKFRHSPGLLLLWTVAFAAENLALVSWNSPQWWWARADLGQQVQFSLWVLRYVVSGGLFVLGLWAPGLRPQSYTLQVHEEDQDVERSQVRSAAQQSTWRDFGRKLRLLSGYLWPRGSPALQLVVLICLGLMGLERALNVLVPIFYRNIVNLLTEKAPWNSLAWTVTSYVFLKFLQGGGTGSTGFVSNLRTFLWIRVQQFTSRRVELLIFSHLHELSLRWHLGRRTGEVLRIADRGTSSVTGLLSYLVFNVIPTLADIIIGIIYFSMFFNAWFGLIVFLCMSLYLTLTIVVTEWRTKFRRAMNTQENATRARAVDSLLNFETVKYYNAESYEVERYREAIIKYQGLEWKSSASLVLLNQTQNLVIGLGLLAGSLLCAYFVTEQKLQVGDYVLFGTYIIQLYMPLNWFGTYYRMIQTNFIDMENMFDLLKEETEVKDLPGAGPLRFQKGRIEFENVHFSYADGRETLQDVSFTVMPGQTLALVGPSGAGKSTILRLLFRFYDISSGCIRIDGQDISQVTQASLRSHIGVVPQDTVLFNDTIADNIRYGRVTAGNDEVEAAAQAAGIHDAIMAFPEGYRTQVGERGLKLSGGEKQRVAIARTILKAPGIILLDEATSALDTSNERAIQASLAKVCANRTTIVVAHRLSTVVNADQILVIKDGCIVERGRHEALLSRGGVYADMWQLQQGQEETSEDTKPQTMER
PABP FP inh: PABP poly(A) RNA binding inhibitors, primary screen, biochemical, fluorescence polarization, uHTS; calls only at 35 µM; 1% of 290,000 active; AID 2014, 2009;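 also: calls also rest on retests at 20 µM and on dose response follow-up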
PHOSPHO1 block: PubChem AID 1565 | Phosphoethanolamine/phosphocholine phosphatase (Homo sapiens), Q8TCT1 | recombinant PHOSPHO1, absorbance phosphatase assay | inhibition, % at 13.3 µM | 1.1% of 290,000 active; in the data active = inhibition above about 60%
AI-2 QS mod: Vibrio harveyi AI-2 quorum sensing modulators, primary screen, JMH597 strain, luminescence/OD600 ratio | Vibrio harveyi JMH597 AI-2 luminescence/OD600 ratio, 9 h; active compounds read low; strain lacks LuxN and CqsS sensors; 0 = neutral-control median | activity change, % at 7.5 µM | 0.4% of 300,000 active | AID 2094, 2009; in the data active = activity change below about -75%, passing the limit was not always enough; inconclusive = no clear call, values can overlap the other calls;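 also: luminescence divided by OD600 gain over 9 h not by final OD600 alone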
PABP1 MLLE inh: inhibitors of PABP1 MLLE–PAM2 peptide binding, primary screen, biochemical, fluorescence polarization, FITC-PAM2, GST-MLLE; Polyadenylate-binding protein 1 (Homo sapiens), P11940; inhibition, % at 20 µM; 0.36% of 360,000 active; in the data active = inhibition above about 35%, passing the limit was not always enough;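 also: plate controls were DMSO wells with GST-MLLE for no effect and wells lacking GST-MLLE protein for full effect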
* = called active by the depositor; i = inactive; ? = inconclusive; · = not tested or not shown; + = active, no number; ! = a repeat was not active. Unless noted, no rule for the calls is given here.

SMILES | eIF4H FP inh | ABCB6 inh MLPCN | PABP FP inh | PHOSPHO1 block | AI-2 QS mod | PABP1 MLLE inh
Cc1ccc(S(=O)(=O)/N=C2/C=C(Sc3ncn[nH]3)C(=O)c3ccccc32)c(C)c1 | 11.9 | · | i | 75.9* | · | ·
Cc1ccc(SCC2(O)CCN(C(=O)c3ccc(Cl)cc3)CC2)cc1 | -1.6 | 93.0 | i | 62.0* | 16.2 | 11.6
O=C(CN1C(=O)/C(=C\c2ccco2)SC1=S)Nc1ccc(O)cc1C(=O)O | 79.2* | 109.0 | + | 12.1 | 12.1 | -11.9
O=C(NCCc1ccccc1)C1CC(=O)N(c2ccc3c(c2)OCCO3)C1 (centres undefined) | · | 101.0 | · | · | 18.8 | -1.9
COC(=O)CSc1nnc(-c2c[nH]c3ccccc23)o1 | -5.9 | 102.0 | i | 28.7 | 17.4 | -1.9
O=C(NCc1cccnc1)C(=O)c1c[nH]c2ccccc12 | -1.5 | 100.0 | i | -16.0 | 12.1 | -0.8
Cc1ccc(S(=O)(=O)/N=C2\C=C(NS(=O)(=O)c3ccccc3)C(=O)c3ccccc32)c(C)c1 | · | 94.0 | · | · | · | 12.8
CCOC(=O)c1c(NC(=S)Nc2ccc(Cl)cc2)sc(C)c1C | 1.8 | 103.0 | i | 35.2 | 27.1 | 33.4
CCOC(=O)c1nc(Nc2ccc(C)cc2)c2ccccc2n1 | 12.8 | 90.0 | i | 10.7 | 17.5 | 59.9*
CCCCCc1c(-c2ccccc2OC)ncn1CCc1ccccc1OC | · | 114.0 | · | · | · | ·
CCc1ccc(/C=C2\SC(=S)N(CCCC(=O)N(CCO)c3ccccc3)C2=O)cc1 | · | 87.0 | · | · | · | -19.6
COc1cccc(CNc2cnc3ccccc3c2)c1O | -4.5 | 83.0 | i | -18.9 | -56.6 | 6.7
CCc1c(C(C)S(=O)(=O)c2ccccc2)[nH]c(=O)n1CC (centres undefined) | 2.5 | 103.0 | i | -132.4 | 27.2 | 39.7*
OC(c1ccc(F)c(F)c1)c1nc(-c2ccc3c(c2)OCO3)cs1 (centres undefined) | · | 97.0 | · | · | · | -4.4
Cc1ccc(C)c(C(=O)c2c(C)nc3sccn23)c1 | -6.2 | 95.0 | i | -10.6 | · | 1.9
O=C(Cn1nc2ccccc2n1)N/N=C/c1cc([N+](=O)[O-])ccc1O | 12.1 | 99.0 | i | -31.5 | -85.9* | 5.0
CCN(CC)c1ccc(NC(=O)Nc2ccc(C(C)=O)cc2)cc1 | -3.9 | 100.0 | i | 84.6* | 47.1 | 2.9
Cc1ccc(CC2(C)C(=O)Nc3c(Cl)cccc32)cc1 (centres undefined) | · | 103.0 | · | · | · | 0.2
COc1cc(C)ccc1S(=O)(=O)NC(=O)C1(C)CCN1C(=O)c1ccc(C2CCCCC2)cc1 (centres undefined) | · | 103.0 | · | · | · | 3.8
OCc1c(Cl)nc2ccccn12 | -7.4 | 94.0 | + | 8.8 | 17.1 | -12.8
CCCS(=O)(=O)NC(=O)C1(C)CCN(C(=O)c2cc(C(C)(C)C)nn2C)C1 (centres undefined) | · | 92.0 | · | · | · | 1.9
CNc1nc(-c2ccccc2)[n+](-c2ccc(C)cc2)s1 | -18.0 | 98.0 | i | 89.9* | 41.3 | -48.0
Cc1cccc(C)c1NC(=O)C1c2ccccc2OCC(=O)N1CCc1ccccc1 (centres undefined) | · | 102.0 | · | · | · | ·
Cc1cc(C)c([N+](=O)[O-])cc1-c1ccc(/C=N/c2c(-c3ccco3)nc3ccccn23)o1 | ? | 116.0 | ? | 8.9 | -0.6 | -19.8
COCc1cc(C)c(C#N)c(=S)[nH]1 | -6.8 | 110.0 | i | 42.0 | 15.2 | 37.0*
SMILES | eIF4H FP inh | ABCB6 inh MLPCN | PABP FP inh | PHOSPHO1 block | AI-2 QS mod | PABP1 MLLE inh
CC(C)C[C@H](N)c1cn([C@@H](CCCCN)C(=O)N2CCNCC2)nn1 | 16.0 | 99.0 | + | 34.6 | 3.2 | 10.2
COc1cc(C#N)ccc1OCC(=O)NCc1cccs1 | 1.9* | 102.0 | i | 35.9 | 21.4 | 9.1
COc1ccccc1N1CCN(S(=O)(=O)c2cc(Br)cnc2N)CC1 | · | 94.0 | · | 64.0* | 24.2 | 1.5
CCC(C)[C@H]1CNC(=O)C(=O)N1CC1CCCCC1 (some centres undefined) | · | 107.0 | · | · | · | ·
CC1=CC(C)(C)N(S(=O)(=O)c2ccc(C)cc2)c2ccc(C)cc21 | 1.6 | 93.0 | i | -2.7 | 19.4 | 5.3
Cn1nc([N+](=O)[O-])c(C(C#N)c2nc3ccccc3n2C)c(Cl)c1=O (centres undefined) | ? | 102.0 | i | 12.3 | 26.4 | 65.0*
Nn1c(=O)c2ccccc2n2c(SCc3ccc(C(F)(F)F)cc3)nnc12 | -8.2 | 96.0 | i | 90.4* | -7.8 | -47.2
CCOc1ccc(CCN2C(=O)C(=O)N([C@@H](Cc3ccccc3)CN3CCC[C@H]3CN3C(=O)C(=O)NC[C@@H]3CC(C)C)C[C@@H]2Cc2ccc(O)cc2)cc1 | · | i | · | · | · | ·
CCCOC(=O)/C=C/c1c(C)[nH]c(=O)[nH]c1=O | 7.4 | 92.0 | i | -2.5 | 25.7 | 11.3
CCCCCCCCCC(=O)O | · | 100.0 | · | · | · | -2.1
CC(=O)C1=CCC(c2ccc(Cl)c(Cl)c2)N(S(=O)(=O)c2ccc(C)cc2)C1 (centres undefined) | · | 99.0 | · | · | · | 9.6
O=C(CCCN1C(=O)/C(=C\c2ccco2)SC1=S)Nc1ccc2ccccc2c1 | 78.5* | 96.0 | + | -0.8 | 8.3 | -11.4
CC(C)(C)NC(=O)CSc1nnc(-c2c[nH]c3ccccc23)o1 | -0.5 | 102.0 | i | 13.5 | 8.3 | -4.8
Cc1nn2c(N3CCN(C)CC3)cc(C(C)(C)C)nc2c1-c1ccccc1 | -2.6 | 98.0 | i | 7.9 | · | -0.2
Cc1c(/C=C2\SC(=Nc3cccc(C(=O)O)c3)NC2=O)c2ccccc2n1C | 0.0 | 98.0 | + | 12.9 | 24.3 | -174.5
Cc1cc2cc(CNS(=O)(=O)c3ccc4ccccc4c3)ccc2n1C | 29.2 | 121.0 | i | -2.0 | 6.8 | 42.9*
Fc1ccc(SCCc2ccncc2)cc1 | -2.7 | 99.0 | i | 33.1 | -5.4 | 42.8*!
CN(CCC(=O)c1ccccc1)CCC(=O)c1ccccc1 | 1.1 | 98.0 | i | 36.0 | 3.0 | 43.9*
CCOC(=O)C1=C(C)N=c2s/c(=C/c3ccco3)c(=O)n2C1c1cccc(OC)c1 (centres undefined) | ? | · | ? | 66.2* | 4.5 | ·
Cc1ccc(S(=O)(=O)NC(=O)C2(C)CCN2C(=O)Cc2cccs2)nc1 (centres undefined) | · | 97.0 | · | · | · | 8.8
COC(=O)c1ccc(-n2c(C)cc(C(=O)CSc3ccc(NC(C)=O)cc3)c2C)cc1 | -5.3 | 95.0 | i | 2.4 | 33.1 | 29.4
O=C1CC(C(=O)NC2CCCCC2)C(c2ccccc2)O1 (centres undefined) | -5.0 | 99.0 | i | -4.0 | 19.0 | -3.9
